From PubChem BioAssay (Tox21) come the findings set out here.

Records with an inconclusive call do not appear. A call without a number means that no potency is given here. Calls of active or inactive are those of the source. Calls come from the whole dose curve; as a rule, active = well fitted cell-killing curve with a large enough effect in the repeat runs; inconclusive = weak or mixed curves, or effect the other way; inactive = flat fitted curve, though single readings scatter.

Assay [1] in a line: cAMP Responsive Elements (CRE) small molecule antagonists, cell-based qHTS assay: qHTS cell viability counter screen (AID 2060913). Note: nearly all actives have a fitted effect of over 40% in size. An outline of the steps:
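HEK293T CRE-bla, 2,000 cells/well, 18 h preincubation; cpd in DMSO + NKH477 0.25 uM final, 3 h 37 C/5% CO2; LiveBLAzer 2 h RT, then CellTiter-Glo 30 min RT, luminescence.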
Background: Quantitative high-throughput screening tests each substance at several concentrations.

A short description of assay [2]: cAMP Responsive Elements (CRE) small molecule agonists, cell-based qHTS assay: qHTS cell viability counter screen (AID 2060914). Note: nearly all actives have a fitted effect of over 50% in size. Note: potency is the fitted concentration of half-maximal effect. The gist of the method:
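Cytotoxicity was measured as ATP luminescence (CellTiter-Glo, 30 min at room temperature) in the same wells as the CRE-bla FRET read-out. HEK293T CRE-bla cells had 3 h compound exposure at 37C/5% CO2.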

Turning to `F[Si-2](F)(F)(F)(F)F`, the Potency entry in assay [1] and in assay [2] was “inactive” in each case.
On to `C=C(C)C(=O)OCCCC`, for which the Potency result in assay [1] and in assay [2] was “inactive” throughout.
As for `CCCN1CCCC[C@H]1C(=O)Nc1c(C)cccc1C`, the Potency entry in assay [1] and in assay [2] was “inactive” each time.
For the molecule `CCC(C)OC(C)CC` (stereo not drawn), the Potency entry in assay [1] and in assay [2] was “inactive” in each case.
Consider `CCOC(=O)NCCC[Si](OCC)(OCC)OCC`, for which the Potency result in assay [1] and in assay [2] was “inactive” in each case.
For `NC(=S)NC(N)=S`, the Potency result in assay [1] and in assay [2] was “inactive” each time.
Consider `CCCCC(CC)(CO)CO`, for which the Potency result in assay [1] and in assay [2] was “inactive” throughout.
In the case of `CC[C@H]1OC(=O)[C@H](C)[C@@H](O[C@H]2C[C@@](C)(OC)[C@@H](O)[C@H](C)O2)[C@H](C)[C@@H](O[C@@H]2O[C@H](C)C[C@H](N(C)C)[C@H]2O)[C@](C)(O)C[C@@H](C)/C(=N\OCOCCOC)[C@H](C)[C@@H](O)[C@]1(C)O`, the Potency result in assay [1] was “inactive”. The Potency in assay [2] was 36 µM (active).
In the same order, the values of `C/C=C1\C(=O)C[C@H]2[C@@H]3CCC4=CC(=O)CC[C@]4(C)[C@H]3CC[C@]12C` are “inactive” and “inactive”.
Turning to `CN(C)CCN(Cc1ccccc1)c1ccccn1`, the Potency entry in assay [1] and in assay [2] was “inactive” each time.
On to `O=C(O)CCSSCCC(=O)O`, for which the Potency entry in assay [1] and in assay [2] was “inactive” throughout.
Consider `Nc1ccccn1`, for which the Potency result in assay [1] and in assay [2] was “inactive” throughout.
In the case of `CC(=O)OCC(=O)[C@@]12N=C(C)O[C@@H]1C[C@H]1[C@@H]3CCC4=CC(=O)C=C[C@]4(C)[C@H]3[C@@H](O)C[C@@]12C`, the Potency entry in assay [1] and in assay [2] was “inactive” in each case.
Consider `CCCCCCOC(=O)c1ccc(O)cc1`, for which the Potency result in assay [1] and in assay [2] was “inactive” each time.
On to `Cc1ccc(Nc2c(F)cccc2Cl)c(CC(=O)O)c1`, for which the Potency result in assay [1] and in assay [2] was “inactive” each time.
Consider `CC1CN(c2ccccc2)NC1=O` (stereo not drawn), for which the Potency result in assay [1] and in assay [2] was “inactive” each time.
For the molecule `CC1CCN(CCCC(=O)c2ccc(F)cc2)CC1`, the Potency result in assay [1] and in assay [2] was “inactive” each time.
As for `COC(=O)CC#N`, the Potency entry in assay [1] and in assay [2] was “inactive” each time.
Regarding `O=[N+]([O-])c1c(Cl)cc(Cl)cc1Cl`, the Potency entry in assay [1] and in assay [2] was “inactive” throughout.
In the case of `CC(=O)O[C@@H]1C(=O)O[C@@H]2[C@H]1OC(=O)[C@@H]2OC(C)=O`, the Potency entry in assay [1] and in assay [2] was “inactive” throughout.
As for `c1coc(CNc2ncnc3nc[nH]c23)c1`, the Potency entry in assay [1] and in assay [2] was “inactive” in each case.
In the case of `CN(C)c1ccc(N=Nc2ccccc2C(=O)O)cc1`, the Potency entry in assay [1] and in assay [2] was “inactive” throughout.
Consider `O=C(c1ccc(F)cc1)C1CCN(CCn2c(=O)[nH]c3ccccc3c2=O)CC1`, for which the Potency result in assay [1] and in assay [2] was “inactive” in each case.
Take `CN(C)C`: the Potency entry in assay [1] and in assay [2] was “inactive” in each case.
With `CC(C)(COC(=O)c1ccccc1)COC(=O)c1ccccc1`, the Potency entry in assay [1] and in assay [2] was “inactive” in each case.
Consider `CCOC(=O)COC(=O)c1cc(Oc2ccc(C(F)(F)F)cc2Cl)ccc1[N+](=O)[O-]`, for which the Potency result in assay [1] and in assay [2] was “inactive” each time.
For `NC(=O)c1cccc([N+](=O)[O-])c1`, the Potency entry in assay [1] and in assay [2] was “inactive” throughout.
In the case of `CNNCc1ccc(C(=O)NC(C)C)cc1`, the Potency result in assay [1] and in assay [2] was “inactive” each time.
Regarding `CC(=O)CCc1ccc(O)cc1`, the Potency result in assay [1] and in assay [2] was “inactive” each time.
Regarding `C[C@H](CCC(=O)NCC(=O)O)[C@H]1CC[C@H]2[C@@H]3[C@H](O)C[C@@H]4C[C@H](O)CC[C@]4(C)[C@H]3C[C@H](O)[C@]12C`, the Potency result in assay [1] and in assay [2] was “inactive” in each case.
With `C=CC(=O)O[C@H]1C[C@@H]2CC[C@@]1(C)C2(C)C`, the Potency entry in assay [1] and in assay [2] was “inactive” in each case.
As to `COC(=O)c1ccc(C=O)cc1`, the Potency entry in assay [1] and in assay [2] was “inactive” throughout.
In the case of `Clc1ccc2n[nH]nc2c1`, the Potency entry in assay [1] and in assay [2] was “inactive” in each case.
For the molecule `CCCc1ncc(C[n+]2ccccc2C)c(N)n1`, the Potency result in assay [1] and in assay [2] was “inactive” in each case.
For `CC1=C(C)S(=O)(=O)CCS1(=O)=O`, the Potency result in assay [1] and in assay [2] was “inactive” throughout.
On to `CC(=O)OCC(=O)[C@@]1(O)[C@H](OC(C)=O)C[C@H]2[C@@H]3CCC4=CC(=O)C=C[C@]4(C)[C@@]3(F)[C@@H](O)C[C@@]21C`, for which the Potency result in assay [1] and in assay [2] was “inactive” throughout.
Turning to `C[N+]1([O-])CCOCC1`, the Potency entry in assay [1] and in assay [2] was “inactive” each time.
As to `Clc1ccc(C(Cn2ccnc2)OCc2ccsc2Cl)c(Cl)c1` (stereo not drawn), the Potency entry in assay [1] and in assay [2] was “inactive” each time.
Consider `Nc1nc(N)c2nc(-c3ccccc3)c(N)nc2n1`, for which the Potency entry in assay [1] and in assay [2] was “inactive” in each case.
For the molecule `CCc1cccc(CC)c1N(COC)C(=O)CS(=O)(=O)O`, the Potency entry in assay [1] and in assay [2] was “inactive” each time.
With `CCOc1cccc(N)c1`, the Potency result in assay [1] and in assay [2] was “inactive” each time.
Turning to `O=C(O)c1cc(=O)c2c(OCC(O)COc3cccc4oc(C(=O)O)cc(=O)c34)cccc2o1`, the Potency result in assay [1] and in assay [2] was “inactive” in each case.
Take `CCCCCCC(O)CO` (stereo not drawn): the Potency entry in assay [1] and in assay [2] was “inactive” throughout.
As for `O=C(c1ccccc1)c1cc(Cl)ccc1O`, the Potency result in assay [1] and in assay [2] was “inactive” each time.
Take `COC(=O)NCCC[Si](OC)(OC)OC`: the Potency result in assay [1] and in assay [2] was “inactive” each time.
As to `CCCN1C=CN(C)C1`, the Potency result in assay [1] and in assay [2] was “inactive” in each case.
Regarding `COc1cc([C@@H]2c3cc4c(cc3[C@H](O)[C@H]3COC(=O)[C@H]23)OCO4)cc(OC)c1OC`, the Potency result in assay [1] and in assay [2] was “inactive” each time.
As for `Nc1cccc2c1CN(C1CCC(=O)NC1=O)C2=O` (stereo not drawn), the Potency result in assay [1] and in assay [2] was “inactive” throughout.
On to `O=C(O)CCc1nc2ccccc2[nH]1`, for which the Potency entry in assay [1] and in assay [2] was “inactive” in each case.
